LNCaP diff act: LNCaP prostate cell differentiation activation; flow cytometry side scatter, 4 d; side scatter shift, % at 10 µM; AID 795; 24,000 compounds, 0.56% hits;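 active = side scatter shift above 30%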;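 also: androgen-responsive LNCaP prostate cancer cells in charcoal-stripped serum medium; higher shift means more granular cells and more differentiation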
Proteasome disasm: blocks ATP-dependent breakdown of the yeast 26S proteasome; anti-FLAG beads, GFP-proteasome disassembly, flow cytometry; inhibition of disassembly, % (concentration not given with the values); 24,000 compounds, 0.2% hits; AID 751;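 active = inhibition of disassembly above about 33%, limit read from the data; inconclusive = likely self-fluorescent, control bead median signal at least 40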;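 also: higher percent means more bead fluorescence retained so stronger block of disassembly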
S aureus QS inh: S. aureus quorum sensing inhibition. S. aureus RN6390 RNAIII-GFP reporter, AIP-induced, flow cytometry 3 h. AID 527. 24,000 compounds, 0.3% hits. inhibition, % at 2 µM;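 active = share of bacteria positive for the green fluorescent reporter and its mean brightness both inhibited by 50% or more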
Of the large screens only hits and unclear results are named; the others gave an inactive call. Shown are actives, neighbours in structure and some others; about 0.99% of the full set was active somewhere.

COc1ccc(-c2nc(CN3CCC(C(=O)NC4CCCc5ccccc54)CC3)c(C)o2)cc1OC (stereo unspecified)	LNCaP diff act 39.0
CC(CCc1ccco1)NC(=O)c1cc2c(-c3ccccc3F)nn(C)c2s1 (stereo unspecified)	S aureus QS inh 61.3
CCc1ccc(-c2nc(CN3CCC(C(=O)NCc4ccccc4OC)CC3)c(C)o2)cc1	none
O=C1SC(SC(=Nc2ccccc2)Nc2ccccc2)C(=O)N1c1ccccc1 (stereo unspecified)	none (no result: LNCaP diff act, Proteasome disasm)
Cc1ccc(S(=O)(=O)NC(=O)c2cc(C)n(CCCn3ccnc3)c2C)cc1	none
O=C(CCCN1CCC(O)(c2ccc(Cl)cc2)CC1)c1ccc(F)cc1	none
CCCc1cc(=O)[nH]c(Nc2ccc(OC)c(Cl)c2)n1	none
Cc1ccccc1-c1nc(CN2CCC(C(=O)NCCCN3CCOCC3)CC2)c(C)o1	none
COc1ccccc1CNC(=O)C1CCN(Cc2nc(-c3cccc(Cl)c3)oc2C)CC1	none
CCN(CC)CCCNC(CC(=O)O)C(=O)O (stereo unspecified)	none
NS(=O)(=O)c1ccc(C(=O)O)cc1	none
Cc1oc(-c2ccc(Cl)cc2)nc1CN1CCC(C(=O)NCCCN2CCCC2=O)CC1	none
Cc1oc(-c2cccc(Cl)c2)nc1CN1CCC(C(=O)N2CCN(c3ccccc3F)CC2)CC1	LNCaP diff act 34.0
N#Cc1cccc(NC(=O)NCCc2c[nH]c3ccccc23)c1	none
CC(C)(C)NC(=O)c1sccc1C(=O)O	none
Cc1ccccc1-c1nc(CN2CCC(C(=O)N3CCN(c4ccccn4)CC3)CC2)c(C)o1	none
Cc1ccc(S(=O)(=O)N2CCOCC2)cc1C(=O)OCC(=O)N1CCc2ccccc2C1	none
CSc1ccc(C2C(C#N)=C(N)Oc3c2ccc(=O)c2c(C)oc(C)c32)cc1 (stereo unspecified)	LNCaP diff act 33.0, Proteasome disasm inconclusive
CCOc1ccc(C2N(c3ccc(OC)cc3)C(=O)C3CCCN32)cc1OC (stereo unspecified)	none
COc1ccccc1CNC(=O)C1CCN(Cc2nc(-c3ccc(Cl)cc3)oc2C)CC1	LNCaP diff act 32.0
COC(=O)c1cc(-c2ccccc2)n(CC(=O)O)c1C	none
COc1ccc(-c2ccc(-c3noc(-c4ccccc4)n3)c(OC)n2)cc1	LNCaP diff act 34.0
COC(=O)C1=C(C)NC(=O)CC1c1cccc(Cl)c1Cl (stereo unspecified)	none
CSc1ccc(C2C(C#N)=C(N)N(c3ccccc3)C3=C2C(=O)CCC3)cc1 (stereo unspecified)	none
Clc1cccc(-c2nnc3sc(-c4ccccc4)nn23)c1	LNCaP diff act 32.0
CCN1CCN(CCNC(=O)C2CCN(Cc3nc(-c4ccc(Cl)cc4)oc3C)CC2)CC1	LNCaP diff act 44.0
Cc1c2c(n3c(nc4ccccc43)c1C#N)N(Cc1ccccn1)CC2	none (no result: LNCaP diff act)
O=C(NC1CCCc2ccccc21)C1CCC(CNc2c(N3CCOCC3)c(=O)c2=O)CC1 (stereo unspecified)	none
CCOc1ccc(C2N(c3ccc(F)cc3)C(=O)C3CCCN32)cc1OC (stereo unspecified)	Proteasome disasm 50.9
O=C(Nc1ccccc1)C1=C(O)CC(c2ccoc2)CC1=Nc1ccccc1 (stereo unspecified)	none
O=C1CC(c2cccc(Cl)c2)Cc2nc(N3CCN(c4ccccc4)CC3)ncc21 (stereo unspecified)	none
Cn1c(=O)cc(OCC(=O)NCCCN2CCN(c3ccccc3F)CC2)c2ccccc21	none
O=C(Cc1coc(-c2ccc(F)cc2)n1)N1CCOCC1	LNCaP diff act 30.0
COC(=O)c1ccc(CNC(=O)COc2ccccc2Br)o1	none
CCc1ccc(-c2nc(CN3CCC(C(=O)NCCc4ccc(OC)c(OC)c4)CC3)c(C)o2)cc1	LNCaP diff act 32.0
O=C(Cc1coc(-c2ccc(F)cc2)n1)NC1CCCCC1	none
Cc1ccccc1-c1nc(CN2CCC(C(=O)NCc3ccco3)CC2)c(C)o1	none
Cc1ccccc1-c1nc(CN2CCC(C(=O)NCCCN3CCCC3)CC2)c(C)o1	LNCaP diff act 65.0
Cc1cccn2c(=O)c3cc(C(=O)NC4CCCC4)c(=N)n(C4CCCC4)c3nc12	none
C=CCn1c2ccccc2c2nnc(SCC(=O)NC(C(=O)OC)C(C)C)nc21 (stereo unspecified)	none
CSc1nsc(SC)c1NC(=O)OCC1CCCO1 (stereo unspecified)	none
Cn1c(CN2CCOCC2)nnc1SCC(=O)NCCc1ccccc1	none
O=C(NCC1CCCO1)C(=O)NCC(c1ccco1)N1CCN(c2ccccc2F)CC1 (stereo unspecified)	none (no result: LNCaP diff act, Proteasome disasm)
O=C(C1CCC1)N1CCc2cc(S(=O)(=O)NC3CCCC3)ccc21	none
CC1(C)CC(=O)c2cc(OCC(=O)NCc3cccnc3)ccc2O1	none
Cc1oc(-c2ccc(Cl)cc2)nc1CN1CCC(C(=O)N2CCN(Cc3ccccc3)CC2)CC1	LNCaP diff act 78.0
Cc1cc(C)n2nnnc2c1C#N	LNCaP diff act 37.0
COc1ccc(CNC(=O)c2cc(C3CC3)on2)cc1	none
Cc1ccccc1-c1nc(CN2CCC(C(=O)NCCCN3CC(C)CC(C)C3)CC2)c(C)o1 (stereo unspecified)	LNCaP diff act 75.0
C1CNCCNCCNCCN1	none
Cc1oc(-c2cccc(Cl)c2)nc1CN1CCC(C(=O)NCc2ccco2)CC1	none
CN(C(=O)c1ccccn1)c1nnc(-c2cccnc2)s1	LNCaP diff act 32.0
CCN1CCCC1CNC(=O)C1CCN(Cc2nc(-c3cccc(Br)c3)oc2C)CC1 (stereo unspecified)	LNCaP diff act 63.0
COc1ccc(CNC(=O)c2onc(C)c2Cl)cc1	Proteasome disasm 124.2
Cc1oc(-c2ccc(Cl)cc2)nc1CN1CCC(C(=O)N2CCc3ccccc3C2)CC1	none
CCOC(=O)c1ccc(CNC(=O)c2cc3cccc(OC)c3oc2=O)o1	none
O=C(Nc1ccccc1)C1=C(O)CC(c2ccco2)CC1=Nc1ccccc1 (stereo unspecified)	Proteasome disasm 47.4
c1ccc(-c2nc(N3CCCCCC3)nc(-n3ccnc3)n2)cc1	none
CC(=O)c1ccc(N2CCN(C(=O)c3cc4c(-c5ccccc5F)nn(C)c4s3)CC2)cc1	none
CC1(C)CC(=O)c2cc(OCC(=O)NCCCN3CCN(c4ccccc4F)CC3)ccc2O1	LNCaP diff act 30.0
c1ccc(-c2ccc(C(c3ccccc3)n3ccnc3)cc2)cc1 (stereo unspecified)	S aureus QS inh 57.9
CCN(CC)c1ccc(C2CC(=O)Nc3cc(OC)c(OC)cc32)cc1 (stereo unspecified)	none
CCOC(=O)C1=C(C)NC(C)=C(C(=O)OC)C1c1cccc(Cl)c1Cl (stereo unspecified)	S aureus QS inh 53.8
Cc1cc(C)n(Cc2ccc(F)cc2)c(=O)c1C#N	none
O=C1CC(c2ccccc2)Cc2nc(N3CCc4ccccc43)ncc21 (stereo unspecified)	Proteasome disasm 74.2
CCc1noc(N)c1C(=O)Nc1ccc(F)c(Cl)c1	none
CN1CCN(c2ccccc2NS(=O)(=O)c2ccc3c(c2)CCN3C(=O)C2CCC2)CC1	LNCaP diff act 46.0
COc1cccc(-c2nnc3sc(-c4ccc(C)cc4)nn23)c1	none
COc1nc(-c2ccc(Cl)cc2)ccc1-c1noc(-c2ccncc2)n1	none
CCN(C(=O)c1c(OC)cccc1OC)c1nnc(-c2cccnc2)s1	none
COc1ccc(CCNC(=O)C2CCN(Cc3nc(-c4ccccc4F)oc3C)CC2)cc1OC	none
